# Laboratory results as given in paper PMC7862700, “An all-to-all approach to the identification of sequence-specific readers for epigenetic DNA modifications on cytosine”.
# Tests used:
# Assay in all cases: DAPPL (digital affinity profiling via proximity ligation, sequencing); 10 mM Tris-HCl pH 7.5, 50 mM NaCl, 1 mM DTT, 4% glycerol, room temperature, 30 min; GST-TFs on glutathione beads, 16-mer random dsDNA library, 0.1% formaldehyde crosslink after washing; high values mean tight binding
# [1] = molecular target: T1, FEV (Homo sapiens, UniProt Q99581 1-238); details: protein: recombinant; tags: N-terminal GST; dsDNA, one strand shown
# T1 sequence: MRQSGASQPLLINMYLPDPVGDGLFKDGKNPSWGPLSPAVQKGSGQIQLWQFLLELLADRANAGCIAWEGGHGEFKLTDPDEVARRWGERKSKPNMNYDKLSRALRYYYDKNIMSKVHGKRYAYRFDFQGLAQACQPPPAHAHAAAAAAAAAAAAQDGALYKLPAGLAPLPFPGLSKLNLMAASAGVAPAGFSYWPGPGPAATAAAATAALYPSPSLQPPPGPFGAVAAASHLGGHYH
# Outline: (§1)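 Human transcription factors fused to GST were expressed in yeast, captured on glutathione beads, given DNA barcodes and pooled with a GST-only negative control. Pools were incubated with 200 nmole of a 16-mer random double-stranded DNA library in Tris/NaCl/DTT/glycerol buffer at room temperature for 30 min. They were then washed, crosslinked with 0.1% formaldehyde, proximity-ligated (BsaI/T4 ligase, 1 h, 37 °C), PCR-amplified and sequenced on an Illumina NextSeq500. Binding signal is each 6-mer's read frequency for a factor divided by its frequency for the GST control.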
# [2] = molecular target: ETV5 (Homo sapiens, UniProt P41161 1-510); details: protein: recombinant; tags: N-terminal GST; dsDNA, one strand shown
# Chain of ETV5 (P41161 whole entry): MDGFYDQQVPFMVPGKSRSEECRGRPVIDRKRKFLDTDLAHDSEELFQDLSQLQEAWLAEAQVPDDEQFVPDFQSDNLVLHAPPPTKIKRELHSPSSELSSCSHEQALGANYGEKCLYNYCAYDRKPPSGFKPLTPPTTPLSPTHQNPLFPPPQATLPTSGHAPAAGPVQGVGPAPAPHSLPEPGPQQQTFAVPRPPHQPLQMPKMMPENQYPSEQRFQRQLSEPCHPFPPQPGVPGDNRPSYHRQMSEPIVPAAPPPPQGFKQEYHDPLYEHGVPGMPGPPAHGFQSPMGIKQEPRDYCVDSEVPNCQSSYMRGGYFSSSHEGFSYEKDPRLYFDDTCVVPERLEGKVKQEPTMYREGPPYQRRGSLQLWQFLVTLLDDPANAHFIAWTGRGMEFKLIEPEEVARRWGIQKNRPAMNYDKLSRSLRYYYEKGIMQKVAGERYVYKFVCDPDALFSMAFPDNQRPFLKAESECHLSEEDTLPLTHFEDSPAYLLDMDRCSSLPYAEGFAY
# Outline: as §1
# [3] = molecular target: HSF1 (Homo sapiens, UniProt Q00613 1-529); details: protein: recombinant; tags: N-terminal GST; chain copies: 3; dsDNA, one strand shown
# Chain of HSF1 (Q00613 whole entry): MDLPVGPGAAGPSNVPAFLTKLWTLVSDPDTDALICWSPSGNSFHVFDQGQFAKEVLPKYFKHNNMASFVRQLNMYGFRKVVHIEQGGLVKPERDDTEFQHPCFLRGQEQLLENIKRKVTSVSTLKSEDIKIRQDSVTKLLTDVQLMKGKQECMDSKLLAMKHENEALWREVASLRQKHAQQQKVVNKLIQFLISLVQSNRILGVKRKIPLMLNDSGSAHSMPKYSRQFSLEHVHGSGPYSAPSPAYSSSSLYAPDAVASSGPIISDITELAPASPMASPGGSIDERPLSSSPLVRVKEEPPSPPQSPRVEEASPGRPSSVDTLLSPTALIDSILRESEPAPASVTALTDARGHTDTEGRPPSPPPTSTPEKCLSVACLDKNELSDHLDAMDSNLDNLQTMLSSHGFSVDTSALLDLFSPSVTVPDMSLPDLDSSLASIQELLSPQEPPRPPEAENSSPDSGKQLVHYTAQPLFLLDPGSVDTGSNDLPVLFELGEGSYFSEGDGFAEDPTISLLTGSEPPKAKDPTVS
# Outline: as §1
# [4] = molecular target: T2, SPIC (Homo sapiens, UniProt Q8N5J4 1-248); details: protein: recombinant; tags: N-terminal GST; dsDNA, one strand shown
# T2 sequence: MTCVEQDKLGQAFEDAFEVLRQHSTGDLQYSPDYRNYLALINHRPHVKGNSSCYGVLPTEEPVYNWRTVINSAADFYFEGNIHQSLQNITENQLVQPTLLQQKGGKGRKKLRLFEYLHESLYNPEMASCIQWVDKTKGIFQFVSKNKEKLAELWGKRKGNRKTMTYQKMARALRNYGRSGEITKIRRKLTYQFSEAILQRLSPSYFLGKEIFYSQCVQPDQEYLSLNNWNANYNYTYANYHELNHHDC
# Outline: as §1
# [5] = molecular target: ELF4 (Homo sapiens, UniProt Q99607 1-663); details: protein: recombinant; tags: N-terminal GST; dsDNA, one strand shown
# Chain of ELF4 (Q99607 whole entry): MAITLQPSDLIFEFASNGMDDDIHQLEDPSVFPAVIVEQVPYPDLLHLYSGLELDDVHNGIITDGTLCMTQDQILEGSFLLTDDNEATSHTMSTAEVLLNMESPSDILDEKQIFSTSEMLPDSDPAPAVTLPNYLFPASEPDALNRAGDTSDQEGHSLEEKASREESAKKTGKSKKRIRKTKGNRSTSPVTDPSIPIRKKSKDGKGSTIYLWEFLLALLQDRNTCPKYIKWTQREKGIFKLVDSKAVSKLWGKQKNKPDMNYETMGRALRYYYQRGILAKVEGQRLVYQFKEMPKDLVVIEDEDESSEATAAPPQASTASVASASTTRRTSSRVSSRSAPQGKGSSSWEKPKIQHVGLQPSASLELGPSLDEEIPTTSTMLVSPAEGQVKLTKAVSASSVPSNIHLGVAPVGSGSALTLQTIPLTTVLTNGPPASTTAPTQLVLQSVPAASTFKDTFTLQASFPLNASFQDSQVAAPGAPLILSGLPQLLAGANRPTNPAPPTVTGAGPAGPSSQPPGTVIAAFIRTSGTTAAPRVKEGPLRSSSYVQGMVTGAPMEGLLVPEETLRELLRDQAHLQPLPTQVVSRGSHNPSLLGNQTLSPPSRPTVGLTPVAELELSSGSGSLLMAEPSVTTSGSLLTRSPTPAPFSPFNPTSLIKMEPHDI
# Outline: as §1
# [6] = molecular target: T3, ELK4 (Homo sapiens, UniProt P28324-2 1-405); details: protein: recombinant; tags: N-terminal GST; dsDNA, one strand shown
# T3 sequence: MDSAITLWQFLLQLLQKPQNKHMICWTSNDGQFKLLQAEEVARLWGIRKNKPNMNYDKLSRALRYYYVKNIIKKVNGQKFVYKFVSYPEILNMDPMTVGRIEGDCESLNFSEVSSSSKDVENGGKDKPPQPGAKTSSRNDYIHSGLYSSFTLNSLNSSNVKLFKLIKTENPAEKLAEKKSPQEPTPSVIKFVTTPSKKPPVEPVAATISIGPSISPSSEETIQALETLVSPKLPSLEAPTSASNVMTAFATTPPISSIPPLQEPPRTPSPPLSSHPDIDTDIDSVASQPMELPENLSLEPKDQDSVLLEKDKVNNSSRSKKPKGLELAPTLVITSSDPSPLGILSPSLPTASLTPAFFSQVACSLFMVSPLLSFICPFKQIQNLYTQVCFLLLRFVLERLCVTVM
# Outline: as §1
# [7] = molecular target: T4, ETV2 (Homo sapiens, UniProt O00321 1-342); details: protein: recombinant; tags: N-terminal GST; dsDNA, one strand shown
# T4 sequence: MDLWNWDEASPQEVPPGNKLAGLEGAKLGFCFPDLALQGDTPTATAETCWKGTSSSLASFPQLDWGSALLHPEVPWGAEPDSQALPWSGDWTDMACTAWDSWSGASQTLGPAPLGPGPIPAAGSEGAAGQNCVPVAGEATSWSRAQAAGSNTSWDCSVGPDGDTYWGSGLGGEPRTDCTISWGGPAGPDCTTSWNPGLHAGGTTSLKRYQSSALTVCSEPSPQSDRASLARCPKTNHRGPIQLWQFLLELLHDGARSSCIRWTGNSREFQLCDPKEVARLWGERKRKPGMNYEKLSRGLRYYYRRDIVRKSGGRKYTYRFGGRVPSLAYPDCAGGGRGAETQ
# Outline: as §1
# [8] = molecular target: T5, ELF3 (Homo sapiens, UniProt P78545 1-371); details: protein: recombinant; tags: N-terminal GST; dsDNA, one strand shown
# T5 sequence: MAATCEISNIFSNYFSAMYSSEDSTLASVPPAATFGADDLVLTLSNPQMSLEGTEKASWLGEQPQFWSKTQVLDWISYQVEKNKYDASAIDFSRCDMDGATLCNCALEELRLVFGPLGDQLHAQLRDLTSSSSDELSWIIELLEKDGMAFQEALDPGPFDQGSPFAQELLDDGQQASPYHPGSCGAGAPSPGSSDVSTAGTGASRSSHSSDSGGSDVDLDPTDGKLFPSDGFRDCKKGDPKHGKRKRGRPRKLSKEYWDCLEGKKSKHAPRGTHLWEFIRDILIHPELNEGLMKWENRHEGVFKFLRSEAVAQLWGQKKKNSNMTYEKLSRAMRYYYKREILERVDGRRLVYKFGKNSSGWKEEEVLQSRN
# Outline: as §1
# [9] = molecular target: CRX (Homo sapiens, UniProt O43186 1-299); details: protein: recombinant; tags: N-terminal GST; dsDNA, one strand shown
# Chain of CRX (O43186 whole entry): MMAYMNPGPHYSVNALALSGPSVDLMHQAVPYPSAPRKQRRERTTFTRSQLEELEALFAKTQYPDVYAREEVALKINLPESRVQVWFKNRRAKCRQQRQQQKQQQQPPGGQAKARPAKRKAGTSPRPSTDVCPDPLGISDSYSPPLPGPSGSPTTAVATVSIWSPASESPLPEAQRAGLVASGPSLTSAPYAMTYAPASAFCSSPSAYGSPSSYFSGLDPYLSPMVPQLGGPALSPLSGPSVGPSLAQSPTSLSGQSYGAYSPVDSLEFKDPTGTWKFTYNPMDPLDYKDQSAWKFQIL
# Outline: as §1
# [10] = molecular target: ETV1 (Homo sapiens, UniProt P50549 1-477); details: protein: recombinant; tags: N-terminal GST; dsDNA, one strand shown
# Chain of ETV1 (P50549 whole entry): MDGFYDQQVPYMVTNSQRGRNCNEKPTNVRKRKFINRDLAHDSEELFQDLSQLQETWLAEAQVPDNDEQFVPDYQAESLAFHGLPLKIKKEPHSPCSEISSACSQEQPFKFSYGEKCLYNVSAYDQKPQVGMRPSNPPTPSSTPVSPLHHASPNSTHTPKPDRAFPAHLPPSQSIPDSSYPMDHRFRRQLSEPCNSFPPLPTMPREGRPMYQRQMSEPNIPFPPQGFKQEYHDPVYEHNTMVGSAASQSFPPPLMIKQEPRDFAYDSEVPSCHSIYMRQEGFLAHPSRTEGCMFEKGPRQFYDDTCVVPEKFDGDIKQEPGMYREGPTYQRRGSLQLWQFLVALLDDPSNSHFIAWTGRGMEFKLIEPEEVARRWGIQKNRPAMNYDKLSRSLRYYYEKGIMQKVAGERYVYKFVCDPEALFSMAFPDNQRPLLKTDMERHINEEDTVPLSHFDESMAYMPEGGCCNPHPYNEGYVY
# Outline: as §1
# [11] = molecular target: T6, ERF (Homo sapiens, UniProt P50548 1-548); details: protein: recombinant; tags: N-terminal GST; dsDNA, one strand shown
# T6 sequence: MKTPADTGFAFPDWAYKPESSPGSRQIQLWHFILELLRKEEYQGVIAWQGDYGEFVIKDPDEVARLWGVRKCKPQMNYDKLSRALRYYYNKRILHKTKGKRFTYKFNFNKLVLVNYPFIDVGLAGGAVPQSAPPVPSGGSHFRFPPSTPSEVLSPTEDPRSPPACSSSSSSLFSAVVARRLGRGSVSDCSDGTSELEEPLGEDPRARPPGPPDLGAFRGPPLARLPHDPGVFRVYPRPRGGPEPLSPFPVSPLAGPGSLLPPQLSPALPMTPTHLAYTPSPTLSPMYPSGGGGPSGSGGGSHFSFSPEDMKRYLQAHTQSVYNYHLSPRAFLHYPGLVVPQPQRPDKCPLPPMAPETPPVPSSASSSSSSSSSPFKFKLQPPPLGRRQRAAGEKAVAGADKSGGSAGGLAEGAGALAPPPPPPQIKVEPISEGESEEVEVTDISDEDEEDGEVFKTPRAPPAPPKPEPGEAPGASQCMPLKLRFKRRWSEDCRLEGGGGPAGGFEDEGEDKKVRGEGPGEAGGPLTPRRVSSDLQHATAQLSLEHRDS
# Outline: as §1
# [12] = molecular target: T7, ETV3L (Homo sapiens, UniProt Q6ZN32 1-361); details: protein: recombinant; tags: N-terminal GST; dsDNA, one strand shown
# T7 sequence: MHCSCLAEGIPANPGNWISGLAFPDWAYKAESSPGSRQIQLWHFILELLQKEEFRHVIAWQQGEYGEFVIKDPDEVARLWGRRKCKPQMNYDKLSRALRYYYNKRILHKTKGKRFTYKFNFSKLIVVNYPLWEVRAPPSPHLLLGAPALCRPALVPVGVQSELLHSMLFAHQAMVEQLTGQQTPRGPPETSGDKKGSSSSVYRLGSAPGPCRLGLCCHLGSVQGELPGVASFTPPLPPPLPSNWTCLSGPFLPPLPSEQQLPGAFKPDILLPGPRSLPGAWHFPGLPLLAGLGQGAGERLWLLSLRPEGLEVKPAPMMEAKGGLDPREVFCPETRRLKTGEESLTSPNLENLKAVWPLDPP
# Outline: as §1
# [13] = molecular target: T8, ETS2 (Homo sapiens, UniProt P15036 1-469); details: protein: recombinant; tags: N-terminal GST; dsDNA, one strand shown
# T8 sequence: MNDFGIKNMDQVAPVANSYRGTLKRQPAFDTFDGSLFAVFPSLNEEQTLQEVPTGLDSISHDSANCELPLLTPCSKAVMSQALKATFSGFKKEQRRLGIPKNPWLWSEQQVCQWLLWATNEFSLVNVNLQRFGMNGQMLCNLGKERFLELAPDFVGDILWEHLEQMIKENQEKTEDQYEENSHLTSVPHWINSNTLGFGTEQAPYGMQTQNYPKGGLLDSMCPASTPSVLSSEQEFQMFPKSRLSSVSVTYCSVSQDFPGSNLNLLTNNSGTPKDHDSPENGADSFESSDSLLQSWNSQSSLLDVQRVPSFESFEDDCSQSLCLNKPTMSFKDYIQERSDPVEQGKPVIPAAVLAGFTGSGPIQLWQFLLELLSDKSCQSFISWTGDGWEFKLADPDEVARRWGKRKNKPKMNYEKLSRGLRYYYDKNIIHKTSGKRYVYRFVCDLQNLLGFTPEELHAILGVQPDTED
# Outline: as §1
# [14] = molecular target: T9, SPDEF (Homo sapiens, UniProt O95238 1-335); details: protein: recombinant; tags: N-terminal GST; dsDNA, one strand shown
# T9 sequence: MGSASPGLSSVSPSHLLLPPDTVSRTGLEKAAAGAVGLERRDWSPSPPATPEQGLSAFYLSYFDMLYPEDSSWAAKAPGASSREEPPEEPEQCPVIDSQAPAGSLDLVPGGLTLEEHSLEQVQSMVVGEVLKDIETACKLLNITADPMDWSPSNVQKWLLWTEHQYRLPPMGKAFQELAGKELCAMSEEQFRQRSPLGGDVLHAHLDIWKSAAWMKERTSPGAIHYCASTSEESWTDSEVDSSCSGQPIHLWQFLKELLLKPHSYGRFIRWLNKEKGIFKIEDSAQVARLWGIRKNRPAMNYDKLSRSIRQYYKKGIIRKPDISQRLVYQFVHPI
# Outline: as §1
# [15] = molecular target: T10, ETV7 (Homo sapiens, UniProt Q9Y603 1-341); details: protein: recombinant; tags: N-terminal GST; dsDNA, one strand shown
# T10 sequence: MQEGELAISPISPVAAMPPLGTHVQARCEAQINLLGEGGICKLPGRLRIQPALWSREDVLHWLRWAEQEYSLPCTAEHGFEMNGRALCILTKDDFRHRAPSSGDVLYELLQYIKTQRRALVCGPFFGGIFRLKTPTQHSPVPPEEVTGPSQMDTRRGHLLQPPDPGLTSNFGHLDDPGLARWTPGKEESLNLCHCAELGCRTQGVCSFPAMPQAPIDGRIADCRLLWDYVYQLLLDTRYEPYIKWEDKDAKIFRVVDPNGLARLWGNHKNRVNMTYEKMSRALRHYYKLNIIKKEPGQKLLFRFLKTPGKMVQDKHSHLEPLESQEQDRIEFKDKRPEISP
# Outline: as §1
# [16] = molecular target: T11, ELF5 (Homo sapiens, UniProt Q9UKW6-2 1-255); details: protein: recombinant; tags: N-terminal GST; dsDNA, one strand shown
# T11 sequence: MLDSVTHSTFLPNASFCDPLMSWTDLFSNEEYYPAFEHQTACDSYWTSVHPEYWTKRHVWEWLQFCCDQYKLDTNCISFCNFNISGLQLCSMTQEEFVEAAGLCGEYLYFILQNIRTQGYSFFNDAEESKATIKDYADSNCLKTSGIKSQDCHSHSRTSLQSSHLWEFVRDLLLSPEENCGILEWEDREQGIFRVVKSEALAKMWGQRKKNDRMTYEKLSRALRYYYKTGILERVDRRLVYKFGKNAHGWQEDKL
# Outline: as §1
# [17] = molecular target: T12, ETV3 (Homo sapiens, UniProt P41162-2 1-143); details: protein: recombinant; tags: N-terminal GST; dsDNA, one strand shown
# T12 sequence: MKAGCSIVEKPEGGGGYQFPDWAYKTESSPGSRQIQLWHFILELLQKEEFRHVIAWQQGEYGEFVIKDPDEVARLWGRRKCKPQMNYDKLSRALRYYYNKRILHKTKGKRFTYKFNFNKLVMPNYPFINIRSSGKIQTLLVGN
# Outline: as §1
# [18] = molecular target: ETV6 (Homo sapiens, UniProt P41212 1-452); details: protein: recombinant; tags: N-terminal GST; dsDNA, one strand shown
# Chain of ETV6 (P41212 whole entry): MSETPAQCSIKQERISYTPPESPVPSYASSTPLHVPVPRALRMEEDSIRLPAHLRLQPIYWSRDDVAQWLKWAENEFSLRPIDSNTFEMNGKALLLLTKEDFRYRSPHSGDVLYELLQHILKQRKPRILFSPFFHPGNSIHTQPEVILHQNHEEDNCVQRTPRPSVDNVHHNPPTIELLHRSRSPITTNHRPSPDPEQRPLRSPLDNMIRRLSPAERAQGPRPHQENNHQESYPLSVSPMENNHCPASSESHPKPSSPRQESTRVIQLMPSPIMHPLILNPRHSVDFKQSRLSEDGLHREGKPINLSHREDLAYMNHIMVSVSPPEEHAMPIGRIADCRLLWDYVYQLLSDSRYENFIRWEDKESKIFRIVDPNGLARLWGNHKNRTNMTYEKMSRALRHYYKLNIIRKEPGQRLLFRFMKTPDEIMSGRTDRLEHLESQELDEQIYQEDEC
# Outline: as §1
sequence,measurement,setting,value
TGTTCC,binding signal,[1],"1.69 fold enrichment (6-mer frequency, TF over GST control)"
same,binding signal,[2],"1.71 fold enrichment (6-mer frequency, TF over GST control)"
same,binding signal,[3],"1.85 fold enrichment (6-mer frequency, TF over GST control)"
same,binding signal,[4],"2 fold enrichment (6-mer frequency, TF over GST control)"
same,binding signal,[5],"1.64 fold enrichment (6-mer frequency, TF over GST control)"
same,binding signal,[6],"1.49 fold enrichment (6-mer frequency, TF over GST control)"
same,binding signal,[7],"1.78 fold enrichment (6-mer frequency, TF over GST control)"
same,binding signal,[8],"1.6 fold enrichment (6-mer frequency, TF over GST control)"
same,binding signal,[9],"1.21 fold enrichment (6-mer frequency, TF over GST control)"
same,binding signal,[10],"1.86 fold enrichment (6-mer frequency, TF over GST control)"
same,binding signal,[11],"1.75 fold enrichment (6-mer frequency, TF over GST control)"
same,binding signal,[12],"1.62 fold enrichment (6-mer frequency, TF over GST control)"
same,binding signal,[13],"1.75 fold enrichment (6-mer frequency, TF over GST control)"
same,binding signal,[14],"2.03 fold enrichment (6-mer frequency, TF over GST control)"
same,binding signal,[15],"1.68 fold enrichment (6-mer frequency, TF over GST control)"
same,binding signal,[16],"2.3 fold enrichment (6-mer frequency, TF over GST control)"
same,binding signal,[17],"1.85 fold enrichment (6-mer frequency, TF over GST control)"
same,binding signal,[18],"1.69 fold enrichment (6-mer frequency, TF over GST control)"
